Compound activity: PubChem BioAssay, several laboratories
In the library only some 1.2% were active in any assay of this set; here they are far more common.
Sa RN4220 lethal – kills Staphylococcus aureus RN4220; S. aureus RN4220 growth, OD600, 16 h; inhibition, % (concentration not given with the values); hit rate 0.33% among 330,000; AID 1259311; in the data active = inhibition above about 85%
ugtP null kill – growth inhibition of S. aureus ugtP deletion strain | S. aureus RN4220 ugtP deletion, OD600 growth, 16 h | growth inhibition, % (test concentration not listed) | hit rate 0.54% among 330,000; in the data active = growth inhibition above about 68%
BH1578 lux ind – induces V. cholerae light production without autoinducers; V. cholerae BH1578 lux reporter, luminescence, 6 h; activation, % at 18.7 µM; hit rate 0.16% among 350,000; AID 588436; in the data active = activation mostly above about 9.7%, no sharp cut-off
Mtb betalactam – beta-lactam sensitization of Mtb H37Rv. inhibition, % at 25 µM. M. tuberculosis H37Rv growth with meropenem, percent inhibition. AID 434955. hit rate 0.27% among 330,000; call rule not given here;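 also: growth measured after seven days incubation then overnight dye step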
PfHsp40 rescue – rescue of PfHsp40-mediated yeast toxicity; S. cerevisiae expressing PfHsp40, growth rescue, ATP luminescence; growth rescue, % at 12.5 µM; hit rate 0.68% among 340,000; AID 504582; in the data active = growth rescue above about 28%, passing the limit was not always enough;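 also: yeast W303a lacking pdr1 and pdr3 grown in galactose medium; growth measured after three days at 30 °C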
Numbers stand for hits; i = inactive; ? = inconclusive; nt = no result shown.

SMILES	Sa RN4220 lethal	ugtP null kill	BH1578 lux ind	Mtb betalactam	PfHsp40 rescue
O=c1c2ccccc2oc2ccc(-c3ccc4[nH]ccc4c3)cc12	i	92	i	i	i
CCOC(=O)C1=C(N)N2C(=O)CSC2=C(C(=O)OC)C1	i	i	60	i	i
COc1ccc(O)c(C(=O)CC(=O)c2ccccc2)c1	nt	nt	nt	i	nt
CCN(CC)CCNCc1nc2ccccc2c(=O)n1-c1ccc(F)cc1	i	i	i	i	i
O=c1c2ccccc2sn1-c1cccc(Cl)c1	nt	nt	i	nt	nt
COc1ccccc1C1CCN(c2cc(O)ccc2[N+](=O)[O-])CC1	i	i	i	i	124
CCCN=C1CC(C)(C)CC(=O)/C1=C(\O)CCCN1C(=O)c2ccccc2C1=O	i	i	nt	nt	nt
CCCCNc1c(C(=O)OCC)c(=O)[nH]c2ccccc12	i	i	i	i	i
CCCCCCC(N)CC(=O)O (stereo unspecified)	i	i	i	nt	i
CCOC(=O)c1cn(CC)c2ccc(Br)cc2c1=O	i	i	i	i	i
COc1ccc(C(=O)NC(=S)Nc2ccc(N3CCOCC3)cc2)cc1Cl	i	99	i	i	i
Cc1cc(C)n(C(=O)c2cc3ccccc3c(=O)o2)n1	i	i	17	i	i
C#CC[N+](C)(C)CCCCCCCCCCCC	99	99	i	i	i
COc1ccc(-c2oc3c(OC)c(OC)c(OC)c(O)c3c(=O)c2OC)cc1OC	i	i	i	i	71
CC(C)CCNC(=O)c1onc(CSc2ccc(F)c(F)c2)c1C(=O)NCCC(C)C	i	i	i	i	37
Cc1ccc(S(=O)(=O)N(C)C)cc1NC(=O)COC(=O)CCC1CCCC1	i	i	i	i	i
FC(F)(F)c1cccc(NC(=S)Nc2ccc(Cl)c(Cl)c2)c1	100.8	100.6	i	i	i
CCCNC(=O)N1C2CCC1C(C(=O)OC)=C(c1cccc(Cl)c1)C2 (stereo unspecified)	i	i	nt	nt	nt
N#C/C(=C\Nc1ccccc1O)c1nc2ccccc2o1	i	i	i	i	452
N#CC(=NO)c1nc(-c2ccc(F)cc2)cs1	i	i	nt	nt	nt
O=C(Nc1cc(Oc2ccc(Cl)cc2)cc([N+](=O)[O-])c1)c1ccco1	i	i	i	i	352
CC(CC(=O)N1CCN(C=O)CC1)=NNC(=O)c1ccc(Br)cc1	i	i	nt	nt	nt
CCCc1ccc2oc(C(=O)NCCc3cnn(C)c3)c(C)c2c1	i	i	i	i	i
Cc1cccc(Cc2cnc(N3C(=N)SC(c4ccccc4)C3=O)s2)c1 (stereo unspecified)	i	i	i	i	i
CCn1cc(C(=O)O)c(=O)c2cc(F)c(N3CCN(C(=S)NC(=O)c4ccccc4C)CC3)cc21	100	100	i	nt	i
SMILES	Sa RN4220 lethal	ugtP null kill	BH1578 lux ind	Mtb betalactam	PfHsp40 rescue
CC(=O)C1=C(c2cccc([N+](=O)[O-])c2)N(C(C)=O)n2c(C)nnc2S1	i	i	i	i	82
CN1CCCN(c2ncnc3scc(-c4ccc(F)cc4)c23)CC1	i	i	nt	i	i
Cc1ccc(C)c(Cn2c(O)c(N=NC(=S)Nc3ccccc3F)c3ccccc32)c1	i	i	80	i	i
CC1CCC2C(=O)N3C(CCC(C)C3c3cccc(N4CCCC4=O)c3)C(=O)N2C1c1cccc(N2CCCC2=O)c1 (stereo unspecified)	i	i	nt	nt	nt
COc1ccc(Oc2cc(C)c3cccc(C)c3n2)cc1	i	96	i	i	i
O=C(c1ccc(CS(=O)Cc2ccc(Cl)cc2)o1)N1CCN(c2ccc(F)cc2)CC1 (stereo unspecified)	i	90.0	i	i	i
C[C@@]12C(=O)Nc3ccc(Cl)cc3C(=O)N1[C@H]1c3ccccc3OC[C@@H]1[C@@H]2c1ccccc1	nt	nt	i	i	118.1
COc1ccc([N+](=O)[O-])cc1NC(=S)NC(C)=O	i	i	i	i	i
O=C(NC(=S)NCc1ccco1)c1cccc(Cl)c1	nt	nt	i	?	i
FC(F)(F)c1nc2ccccc2nc1NN=Cc1c(Cl)cccc1Cl	i	i	nt	nt	nt
O=C(Nc1nnc(-c2ccccc2)s1)c1ccccc1O	90.7	93.5	i	i	i
CCOc1ccc(C(=O)NC2C(=O)N3C(C(=O)O)=C(COC(C)=O)CSC23)cc1OCC (stereo unspecified)	i	i	i	nt	i
Cc1ccc(C(=O)N2C3CN(C)C(=O)[C@@]2(C)C2C(=O)N(C)C(=O)C32)cc1 (stereo partly specified)	i	i	nt	nt	nt
O=C(O)c1ccccc1-c1c2cc(I)c(=O)c(I)c-2oc2c(I)c(O)c(I)cc12	i	i	i	i	34
Cc1c(C(=O)O)cccc1-c1ccc(/C=N/Nc2ccc(Br)cc2)o1	nt	nt	i	i	355
Cc1ccc(C(=O)N2C(=O)C(c3ccccc3)Oc3ccccc32)cc1 (stereo unspecified)	i	i	i	i	110
CC[C@@]12C(=O)N(c3cccc(Cl)c3)C(=O)N1C(c1cccc(C)c1)C1C(=O)N(Cc3ccccc3)C(=O)C12 (stereo partly specified)	i	i	nt	nt	nt
CCCNC(=O)c1ccc2c(=O)c(O)c(-c3ccc(F)cc3)[nH]c2c1	i	i	i	i	199
COc1cc(OC)cc(C(=O)NC(C(=O)Nc2nc(-c3ccc(F)c(F)c3)cs2)C(C)C)c1 (stereo unspecified)	i	i	nt	nt	nt
C(=NNc1nc(-c2ccccc2)cs1)c1ccco1	i	i	nt	nt	nt
O=C(NNC(=S)NC(=O)c1ccccc1Cl)c1cccc([N+](=O)[O-])c1	i	i	i	i	?
Cc1nnc(SCC2=C(C(=O)O)N3C(=O)C(NC(=O)COc4ccc(F)cc4)C3SC2)s1 (stereo unspecified)	100	97	i	nt	i
O=C(O)/C=C\C(=O)Nc1ccc(F)c(F)c1F	i	i	i	i	i
Cc1ccsc1C=NNC(=O)c1cc(-c2ccncc2)nc2ccccc12	i	i	nt	nt	nt
CCCCOc1ccc(Cc2c(Cl)nc(SC)nc2N2CCOCC2)cc1	i	91.9	i	i	i
SMILES	Sa RN4220 lethal	ugtP null kill	BH1578 lux ind	Mtb betalactam	PfHsp40 rescue
CC[N+](CC)(CC)CCOc1ccc(C=Cc2ccccc2)cc1	i	i	nt	nt	nt
c1ccc(CCNc2ccnc3cc4ccccc4cc23)cc1	i	i	i	nt	189
COc1ccccc1NS(=O)(=O)c1cccc(C(=O)NN=Cc2ccc(C)o2)c1	i	i	nt	nt	nt
Cc1ccc(CSc2nnc(C(F)(F)F)n2Cc2ccc(F)cc2)cc1	i	i	i	i	38
COc1ccccc1N1CCN(Cc2ccc(C(=O)O)cc2)CC1	i	i	i	i	i
c1ccc(Nc2cccc(Nc3ccccc3)n2)cc1	i	i	i	i	54
CC(C)(C)c1cc(C(=O)NN=Cc2cc3c(cc2Br)OCO3)n[nH]1	i	i	nt	nt	nt
C#CCOC1CC(n2cnc3c(=O)[nH]c(NC(=O)C(C)C)nc32)OC1CO (stereo unspecified)	i	i	nt	nt	nt
Cc1cc(C)c(OCC(=O)Nc2cccc(NC(=O)c3ccco3)c2)c(Br)c1	i	i	i	i	122
